Measurements from the supplement of paper PMC6555819.

tested on: RXRa homodimer (NR concentration 180 nM); assay: PBM binding z-score (relative to random genomic background probes); higher = stronger binding; sequences stand for … in GC…GCGATTGACAGCGTAGAATGAAGG
Method in brief: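 Antibodies against each partner of ligand-free nuclear receptor dimers (one per run) detected binding on custom Agilent 4×180K protein-binding microarrays after 1 h incubation. The double-stranded probes had 34-nt variable regions carrying direct-repeat seeds, single-nucleotide variants, half-site ablations and random human genomic background sequences. Binding z-scores, from regression-normalized fluorescence, use the random background probes as reference.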

Row | Sequence | PBM binding z-score
1 | TCTCGGAGGACATGAAGGTCAGAGCTTTCCAGAG | 1.44
2 | GGAACCAGGGCAAAGTTGATAGCATCTGTCGACG | 1.12
3 | CGTCCAAGGTCAATGCTAGGTCAGTGAAAGCATT | 5.28
4 | CAAACTACGTCACCGGAAGGTCAAAGTCCGCATG | 3.55
5 | TCTAGCAGGCCAGATGGTCACTCAAGAGGTACGG | -0.0633
6 | AGAATGAGGTTACCAAAGATCAGGGCAACGCTTG | 2.77
7 | GCTCGGAGGACAAGGTCAGAGCCTTGTCCGTAGA | 2.81
8 | GCTACTGGGGCAAAGCAGGTTACCATAAGGTTGG | 0.261
9 | TCTATTAGTTGACGGGCAACCGACGAGTCCGTTT | 0.417
10 | TCACACAGGTGAAGGTAACTCAGGTACGCAGTCG | 1.18
11 | TCATATAGGTAAAAGGAGAAAGTCGGTGTGGTAA | 0.649
12 | ATCTCTAGGGAAAAGTTCAGTGAATCCCGAGGAT | 0.636
13 | CGTCCACGGTCAAGGTCAGTGAAAGAGACTCGAA | 2.45
14 | CCTCCAAGGTCAATGCTAGGTCAGTGAAAGCATT | 4.78
15 | CCAGACAGGTGAGAAGGTAACACAGCCTCGATTA | 0.73
16 | TAGCCTAGGTCAAGGGCCAGTATACCACGCGAAC | 3.58
17 | CCTAGTTGGTCAGAAGGTCACACACCGGATATGA | 4.4
18 | CGTCAAAATTCAACTAAGGTAACGTAAAGCACGC | 0.529
19 | ATCTCTAGGTAAAGTTCAGTGATAGATCGATAGA | 1.42
20 | TCTTGTAAATCAGCAGGTTAAGAAAGCTGGCCAA | 0.361
21 | ATACCAAGGTGACCGTGAGGTCGTTGATACTAAC | 2.27
22 | CTACCCAGGTGAACAAGGTCGTTGATTACTATTC | 1.46
